Rows were chosen to be rich in hits. Some 11% of all compounds tested hit in one or more screens of this group.
NPSR antagonist: qHTS Assay for Antagonists of the Neuropeptide S Receptor: cAMP Signal Transduction; 220,000 compounds, 1% hits; CHO-NPSR cells, cAMP TR-FRET, antagonist mode; AID 1461, 2008; Q6W5P4; Potency, µM (top dose mostly 38.3 µM), actives largely listed as inhibitors; active = well fitted curve in the direction sought with a large enough effect; inconclusive = small, poorly fitted or top-dose-only effect, or another doubt; inactive = no such curve, though single readings can be large; an effect the other way counts as inactive or inconclusive; note: nearly all actives have a fitted effect of over 50% in size
ALDH1A1 inh: qHTS Assay for Inhibitors of Aldehyde Dehydrogenase 1 (ALDH1A1); Aldehyde dehydrogenase 1A1 (Homo sapiens), P00352; 220,000 compounds, 7.3% hits; Potency, µM (series often up to 75.3 µM), usual class: inhibitors; Purified ALDH1A1, NADH fluorescence, propionaldehyde substrate
Target sequence (P00352 whole entry, looked up): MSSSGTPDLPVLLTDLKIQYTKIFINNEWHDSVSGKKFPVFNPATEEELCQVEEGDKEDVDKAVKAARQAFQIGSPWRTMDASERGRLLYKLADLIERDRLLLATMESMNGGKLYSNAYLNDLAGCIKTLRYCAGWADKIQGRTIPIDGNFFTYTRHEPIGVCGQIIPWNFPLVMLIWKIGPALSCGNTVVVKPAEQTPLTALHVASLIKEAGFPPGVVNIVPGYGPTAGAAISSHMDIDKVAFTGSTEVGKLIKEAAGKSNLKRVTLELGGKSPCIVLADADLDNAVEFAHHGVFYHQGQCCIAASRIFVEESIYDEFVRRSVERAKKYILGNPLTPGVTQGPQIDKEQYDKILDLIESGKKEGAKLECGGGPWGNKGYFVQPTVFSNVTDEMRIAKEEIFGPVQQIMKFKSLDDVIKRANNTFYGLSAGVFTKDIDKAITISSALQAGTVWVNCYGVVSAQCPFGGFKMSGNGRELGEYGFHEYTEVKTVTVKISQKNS
PNC inhibitor: High Content Assay for Compounds that inhibit the Assembly of the Perinucleolar Compartment; PC3M PTB-GFP, PNC prevalence imaging, 16 h; stronger effect = lower value; activity change (PNC), negative = inhibition, % at 10 µM; 140,000 compounds, 3.1% hits; AID 2417, 2010;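 active = readout at or below -70, meaning at least 70% loss of cells showing the perinucleolar compartment, a nuclear body marking cancer cells; inconclusive = readout between -30 and a set limit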
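PC3M cells stably expressing PTB-GFP, 750–1000 cells/well, treated 16 h at 37 °C with compound (23 nl of library stock), in duplicate. After paraformaldehyde fixation and Hoechst stain, imaged at 20x; PNC prevalence scored by image analysis.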
IMPase Li inh: qHTS Assay for Identifying the Cell-Membrane Permeable IMPase Inhibitors: Potentiation with Lithium; AID 1457, 2008; CHO-M1 cells, IP1 TR-FRET (IP-One), carbachol + lithium; Potency, µM (series often up to 59.4 µM), most hits filed as inhibitors; 210,000 compounds, 0.35% hits; active = well fitted curve in the direction sought with a large enough effect; inconclusive = small, poorly fitted or top-dose-only effect, or another doubt; inactive = no such curve, though single readings can be large; an effect the other way counts as inactive or inconclusive;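 note: IP1 builds up when IMPase is blocked and the TR-FRET signal falls; nearly all actives have a fitted effect of over 50% in size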
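Steps: plate 2000 CHO-M1 cells per well and culture 16–30 h; add compound and lithium; incubate 30 min, 37C; add d2-IP1 tracer and Eu cryptate anti-IP1 antibody in lysis buffer; read after 10 min at room temperature.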
HPGD block: qHTS Assay for Inhibitors of HPGD (15-Hydroxyprostaglandin Dehydrogenase); 15-hydroxyprostaglandin dehydrogenase [NAD(+)] (Homo sapiens), P15428; purified HPGD, NADH fluorescence kinetic, PGE2 substrate; Potency, µM, actives largely listed as inhibitors; 150,000 compounds, 4.3% hits; AID 894, 2007
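NADH formation kinetics: reaction with 30 uM PGE2 and 1 mM NAD+ (final), 20 nM enzyme, Tris-HCl pH 8 with Tween 20, after 15 min compound preincubation at room temperature. Fluorescence change, last versus first of five reads.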
IMPase inh: qHTS Assay for Identifying the Cell-Membrane Permeable IMPase Inhibitors; Inositol monophosphatase 1 (Rattus norvegicus), P97697; CHO-M1 cells, IP1 accumulation, HTRF TR-FRET ratio; inhibition (IP1 accumulation), % at 46.1 µM; 120,000 tested, under 10 active; active = well fitted curve in the direction sought with a large enough effect in the signal ratio, not every such curve was filed as active; inconclusive = small, poorly fitted or top-dose-only effect, or a change in a side signal; inactive = no such curve, though single readings can be large or run the other way; the % refers to the signal ratio;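 note: cells stimulated with carbachol in lithium chloride buffer; higher means more IMPase inhibition seen as more IP1 and lower FRET ratio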
Target sequence (P97697 whole entry, looked up): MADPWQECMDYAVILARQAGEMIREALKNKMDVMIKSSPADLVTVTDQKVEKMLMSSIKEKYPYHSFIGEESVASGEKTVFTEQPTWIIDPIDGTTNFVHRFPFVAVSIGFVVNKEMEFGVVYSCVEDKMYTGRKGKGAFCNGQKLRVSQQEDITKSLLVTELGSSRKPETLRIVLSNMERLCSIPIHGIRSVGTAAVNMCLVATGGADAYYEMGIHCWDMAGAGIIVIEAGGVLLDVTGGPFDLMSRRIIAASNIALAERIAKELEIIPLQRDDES
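CHO-M1, 2000 cells/well, cultured 16–30 h; cpd up to 46 uM; carbachol (50 uM solution, stimulation buffer w/ 50 mM LiCl, pH 7.4), 30 min 37C; IP-One TR-FRET, 10 min RT; Ex 320/Em 665, 620; Hill-fit AC50.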
Numbers stand for hits; 0 = inactive; ? = inconclusive; - = no result shown; [ ] = remark or other dose. Unless noted, calls come from the whole dose curve; as a rule, active = well fitted inhibition curve with a large enough effect (not every such curve was filed as active); inconclusive = small, poorly fitted or top-dose-only effect, or another doubt; inactive = no such curve, though single readings can be large or run the other way.

SMILES | NPSR antagonist | ALDH1A1 inh | PNC inhibitor | IMPase Li inh | HPGD block | IMPase inh
COc1cccc(CN(C)CC(=O)Nc2ccccc2C(C)C)c1 | 0 | 20µM | - | 0 | - | -
Nc1nnnn1/N=C/c1cccc(O)c1 | 0 | 0 | 0 | 0 | 0 | 0
O=C(OCCN1CCN(c2ncc(C(F)(F)F)cc2Cl)CC1)c1ccc(F)cc1 | 0 | 0 | 0 | 0 | 0 | 0
COc1cccc(C(c2sc3ncnn3c2O)N2CC(C)OC(C)C2)c1 (stereo not given) | 0 | 0.35µM | 0 | 0 | 0 | 0
COc1ccc(CCC(=O)NCc2cnn(C)c2)cc1 | 0 | 0 | 0 | 0 | 0 | 0
[O][C@H]1[C@@H](O)[C@@H](CO)O[C@@H](O[C@@H]2[C@@H]3OC[C@H]2O[C@H](O[C@@H]2[C@@H](O)[C@H](C[C@@H]4[C@@H]5OC[C@H]4O[CH][C@@H]5O)O[C@H](CO)[C@@H]2OS(=O)(=O)O)[C@@H]3OS(=O)(=O)O)[C@@H]1O | - | 0 | - | 0 | 0 | -
CCN(CC)c1ccc(C(NC(C)=O)NC(C)=O)cc1 | 0 | 14µM | 0 | 0 | 0 | 0
CCCc1nc(SCC(=O)Nc2nc3c(s2)CCCC3)c2ccccc2n1 | 0 | ? | 0 | 12.6µM | 0 | 0
O=Nc1ccc2oc(=O)ccc2c1 | 0 | 0.126µM | - | 0 | 15.8µM | 0
COc1ccc(C(=O)c2ccc(N(C)C)cc2)c2ccccc12 | ? | 0 | -96.6 | 0 | 0 | 0
COc1cccc2c1NC(C(=O)O)C1CC=CC21 (stereo not given) | 0 | 8.9µM | 0 | 0 | ? | -
S=C(NCCc1ccccc1)N1CCN(Cc2ccccc2)CC1 | 0 | 7.9µM | 0 | 0 | 0 | -
CCCC(=O)Nc1nc(C)c(-c2csc(Nc3ccccc3OC)n2)s1 | 0 | ? | 0 | 0 | 0 | ?
C[C@H](NS(=O)(=O)c1ccc(Cl)c(Cl)c1)C(=O)OCc1cc(=O)n2cc(Br)ccc2n1 | 0 | ? | 0 | 0 | 0 | 0
O=C(CSc1nnnn1-c1cccc2ccccc12)N1CCOCC1 | 0 | 0 | ? | 0 | 0 | 0
O=C(NCCN1CCOCC1)c1c[nH]c2ccc(S(=O)(=O)N3CCOCC3)cc2c1=O | 0 | ? | 0 | 0 | ? | -
O=C1C2C(C(=O)N1/N=C/c1ccc([N+](=O)[O-])o1)C1C=CC2C12CC2 (stereo not given) | 0 | ? | 0 | 0 | 0 | -
CCNc1sc(C(=O)c2cccs2)c(N)c1C#N | 0 | 8.91µM | 0 | 0 | 0 | 0
CC1CC(C)CN(C(=O)CNS(=O)(=O)c2ccc(Br)s2)C1 (stereo not given) | 0 | 0 | 0 | 0 | 0 | 0
Cc1cc(C)cc(NC(=O)C(=O)NCc2ccccn2)c1 | 0 | 0 | -84.2 | 0 | 0 | -
COc1ccc(N2C(=O)CC(Nc3ccc(N4CCOCC4)cc3)C2=O)c(OC)c1 (stereo not given) | 0 | ? | -88 | 0 | 0 | 0
O=c1[nH]c2ccc(NS(=O)(=O)c3ccc4ccccc4c3)cc2[nH]1 | 0 | 0 | - | 0 | - | -
CCOC(=O)c1ccc(Nc2c(CC)c(C)nc3ncnn23)cc1 | 0 | 0 | 0 | 0 | 0 | 0
COc1ccc(-c2cnc(N)n2CC2CCCO2)cc1 (stereo not given) | 0 | 40µM | ? | 0 | 0 | 0
c1ccc(CSc2nncn2-c2ccccn2)cc1 | 0[7.67 µM] | 0 | 0 | 0 | 0 | 0
SMILES | NPSR antagonist | ALDH1A1 inh | PNC inhibitor | IMPase Li inh | HPGD block | IMPase inh
CC(CCc1ccccc1)NC(=O)C1CCCN(c2nnc(-n3cccc3)s2)C1 (stereo not given) | 0 | 0 | 0 | 0 | 0 | 0
CCCCn1c(-c2csc(C(C)C)c2)n[nH]c1=S | 0 | 7.94µM | -109.0 | 0 | ? | -
Cc1cc(C)n(S(=O)(=O)c2ccc(C(C)(C)C)cc2)n1 | 0 | 13µM | ? | 0 | 20µM | 0
O=S(=O)(c1ccccc1)c1nc(-c2ccccc2)oc1NCc1cccnc1 | 0 | 25.1µM | ? | 0 | 0 | 0
O=c1[nH]cc(COCc2ccccc2)c(=O)[nH]1 | 0 | 0 | 0 | 0 | 0 | 0
Cn1nccc1/C=C(/C#N)S(=O)(=O)c1ccccc1 | 0 | 0 | ? | 0 | 0 | 0
O=C1C(=O)N(CCN2CCOCC2)C(c2ccccn2)/C1=C(/O)c1ccc(F)cc1 (stereo not given) | 0[7.67 µM] | 25.1µM | 0 | 0 | 0 | 0
CCS(=O)(=O)Nc1cccc(C2=NN(S(=O)(=O)c3ccc(C)cc3)C(c3cccs3)C2)c1 (stereo not given) | 0 | 5µM | 0 | 0 | 0 | -
CN1CCN(c2ccc(Cl)cc2NS(=O)(=O)c2ccccc2Cl)CC1 | 0 | 14µM | 0 | 0 | 0 | 0
O=C(Nc1nnc(-c2ccccc2Cl)o1)c1nc2ccccc2s1 | 0 | 0 | ? | 0 | 0 | 0
N#C/C(=C\c1ccco1)Sc1nc2ccccc2s1 | 0 | 13µM | 0 | 0 | 10µM | 0
COc1ccc(-c2nnc(SCc3cccc(C)c3)n2N)cc1 | 0 | 0 | 0 | 0 | 0 | 0
O=C(NCCN1C(=O)S/C(=C/c2ccccc2)C1=O)C1CCCN1C(=O)c1cccs1 (stereo not given) | 0 | 0 | 0 | - | - | 0
COc1ccc(CCNC(=O)CCCOc2ccc(C)cc2)cc1OC | 0 | 28.2µM | 0 | 0 | 0 | -
COc1ccc(C(=O)NC(=S)Nc2ccc(N3CCOCC3)c(Cl)c2)cc1[N+](=O)[O-] | 0 | 0 | -100 | 0 | 8.9µM | -
COc1cccc([C@@H]2Oc3ccc(Br)cc3C[C@H]2OC(=O)Nc2cc(OC)c(OC)c(OC)c2)c1 | - | 0 | - | 0 | 0 | -
CC(=O)NNC(=S)NC(=O)c1ccccc1 | 0 | 18µM | - | 0 | - | -
CC(C)CC(C(=O)OCC(=O)Nc1ncc(Cl)cc1Cl)N1C(=O)c2ccccc2C1=O (stereo not given) | ? | 0 | 0 | 0 | 0 | 0
O=C(Cc1coc2cc3c(cc12)CCC3)NC1CCCCCCC1 | 0 | 0 | 0 | 0 | 14µM | 0
O=C(NCc1ccc(F)cc1)c1ccc(CS(=O)(=O)Cc2ccccc2F)o1 | 0 | 12.6µM | 0 | 0 | 0 | 0
COc1[nH]c2ccc(F)cc2c1C(=O)OCC1CCN(CCNS(C)(=O)=O)CC1 | ? | 0 | - | 0 | 0 | 0
COc1ccc(CCNC(=S)NC(=O)c2cc(OC)c(OC)c(OC)c2)cc1OC | 0 | - | - | - | - | -
CC(=O)c1ccc(OCCCC(=O)NCC(c2ccco2)N(C)C)cc1 (stereo not given) | 0 | 0 | 0 | 0 | 0 | 0
COc1cccc(N2CCN(CC(=O)Nc3ccc(SC(F)F)cc3)CC2)c1 | 0 | 0 | 0 | - | - | 0
C(=C\c1ccccc1)/C=N/N1CCN(Cc2ccccc2)CC1 | 0 | 0 | - | 0 | - | -
CN=C(Nc1cc(C)nn1CCC#N)c1ccccc1F | 0 | 0 | 0 | 0 | 0 | 0
